The source of these data is PubChem BioAssay.

In general, viability refers to a read-out of living cells in per cent, often relative to untreated cells.

Active and inactive are the calls of the source.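 Rule for the calls: active = normalized viability below 100% at a tested concentration; inactive = the rest.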

The assay in a line: drug combination growth inhibition, ovarian cancer – cell-based, oncology-focused library, rucaparib conditional, profiling panel (AID 1508598). As to conditions: patient-derived ovarian cancer cells, CellTiter-Glo viability, 144 h; at 0.00122 µM; OCI-C5x cells; with rucaparib 10 µM; active compounds read low; 100% = cells with rucaparib alone. (In general: Cellular ATP, detected with luciferase, serves as a proxy for viable cell number.)
As to `N[C@@H]1CCCN(c2c(/C=C3\SC(=O)NC3=O)cccc2-c2ccccc2)C1`, the viability is 116% (inactive).

Take `C[C@@H]1C[C@H]2[C@@H]3CCC4=CC(=O)C=C[C@]4(C)[C@]3(F)[C@H](O)C[C@]2(C)[C@]1(O)C(=O)CO`: the viability was 117% (inactive).

As for `Cc1cc2c(C(=O)NC[C@H](C)c3ccccc3)c(O)c(O)cc2c(O)c1-c1c(C)cc2c(C(=O)NC[C@H](C)c3ccccc3)c(O)c(O)cc2c1O`, the viability was 132% (inactive).

As for `Nc1nc(F)nc2c1ncn2[C@H]1O[C@H](CO)[C@@H](O)[C@@H]1O`, the viability was 106% (inactive).

For `COc1cccc2c1C(=O)c1c(O)c3c(c(O)c1C2=O)C[C@@](O)(C(=O)CO)C[C@H]3O[C@H]1C[C@H](N)[C@@H](O)[C@H](C)O1`, the viability was 94.3% (active).

Take `C=C1/C(=C/C=C2\CCC[C@@]3(C)[C@H]2CC[C@H]3[C@H](C)/C=C/[C@@H](C)C(C)C)C[C@H](O)C[C@@H]1O`: the viability was 97.2% (active).

Turning to `CO[C@H]1C[C@H]2CC[C@@H](C)[C@@](O)(O2)C(=O)C(=O)N2CCCC[C@H]2C(=O)O[C@H]([C@H](C)C[C@@H]2CC[C@H](OP(C)(C)=O)[C@H](OC)C2)CC(=O)[C@H](C)/C=C(\C)[C@@H](O)[C@@H](OC)C(=O)[C@H](C)C[C@H](C)/C=C/C=C/C=C/1C`, the viability is 102% (inactive).

As for `C=CCNC1=C2C[C@@H](C)C[C@H](OC)[C@H](O)[C@@H](C)/C=C(\C)[C@H](OC(N)=O)[C@@H](OC)/C=C\C=C(\C)C(=O)NC(=CC1=O)C2=O`, the viability is 113% (inactive).

Turning to `CC[C@]1(O)C[C@@H]2CN(CCc3c([nH]c4ccccc34)[C@@](C(=O)OC)(c3cc4c(cc3OC)N(C=O)[C@@H]3C45CCN4CC=C[C@](CC)([C@H]45)[C@H](OC(C)=O)[C@]3(O)C(=O)OC)C2)C1` (stereo partly drawn), the viability was 120% (inactive).

On to `COc1cccc2c1C(=O)c1c(O)c3c(c(O)c1C2=O)C[C@@](O)(C(C)=O)C[C@H]3O[C@H]1C[C@H](N)[C@H](O)[C@H](C)O1`, for which the viability was 123% (inactive).

With `CCOc1ccc(Cc2cc([C@@H]3O[C@H](CO)[C@@H](O)[C@H](O)[C@@H]3O)ccc2Cl)cc1`, the viability is 126% (inactive).

Consider `CC(=O)[C@]1(O)Cc2c(O)c3c(c(O)c2[C@H](O[C@H]2C[C@H](N)[C@H](O)[C@H](C)O2)C1)C(=O)c1ccccc1C3=O`, for which the viability was 105% (inactive).

For the compound `CCC1=CC2CN(C1)Cc1c([nH]c3ccccc13)[C@@](C(=O)OC)(c1cc3c(cc1OC)N(C)[C@H]1[C@@](O)(C(=O)OC)[C@H](OC(C)=O)[C@]4(CC)C=CCN5CC[C@@]31[C@H]54)C2` (stereo partly drawn), the viability was 94.4% (active).

`CC(=O)O[C@H]1C(=O)[C@@]2(C)C([C@H](OC(=O)c3ccccc3)[C@]3(O)C[C@H](OC(=O)[C@H](O)[C@@H](NC(=O)c4ccccc4)c4ccccc4)C(C)=C1C3(C)C)[C@]1(OC(C)=O)CO[C@@H]1C[C@H]2O` (stereo partly drawn): the viability is 114% (inactive).

`CO[C@H]1C[C@H]2CC[C@@H](C)[C@@](O)(O2)C(=O)C(=O)N2CCCC[C@H]2C(=O)O[C@H]([C@H](C)C[C@@H]2CC[C@H](OC(=O)C(C)(CO)CO)[C@H](OC)C2)CC(=O)[C@H](C)/C=C(\C)[C@@H](O)[C@@H](OC)C(=O)[C@H](C)C[C@H](C)/C=C/C=C/C=C/1C`: the viability was 97% (active).

Consider `CO[C@H]1/C=C\C=C(\C)C(=O)NC2=CC(=O)C(NCCN(C)C)=C(C[C@@H](C)C[C@H](OC)[C@H](O)[C@@H](C)/C=C(\C)[C@@H]1OC(N)=O)C2=O`, for which the viability was 109% (inactive).

Turning to `CC(C)(C(=O)NCC(F)(F)C(F)(F)F)C(=O)N[C@H]1C(=O)Nc2ccccc2-c2ccccc21`, the viability was 106% (inactive).

As for `CC1(C)O[C@@H]2C[C@H]3[C@@H]4CCC5=CC(=O)C=C[C@]5(C)[C@]4(F)[C@H](O)C[C@]3(C)[C@@]2(C(=O)CO)O1`, the viability is 116% (inactive).
